In the library only some 6.9% were active in any assay of this set; here they are far more common.
KB-V1 MDR tox – KB-V1 MDR subline cytotoxicity. KB-V1 MDR cells viability, CellTiter-Glo, 72 h. Potency, µM (top dose mostly 46.1 µM), most hits filed as cytotoxic. hit rate 3.4% among 400,000; further: potency means the concentration at half of the fitted maximal effect; on the % scale 0 is the no-effect control and ±100 the full control effect; nearly all actives have a fitted effect of over 60% in size
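Potencies derive from concentration-effect curves fitted to normalized luminescence (CellTiter-Glo) of KB-V1 cells treated for 72 h at 37 degrees C in phenol-red-free DMEM containing 10% FBS.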
Giardia kill – Giardia lamblia killing. AID 540267. Giardia lamblia trophozoite viability. hit rate 0.15% among 340,000. activity change, % at 7.66 µM, hits read low; in the data active means activity change below about -80%; inconclusive means between about -30% and that limit;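 further: parasites exposed to compound for two days anaerobically before the ATP read; on the % scale 0 is the no-effect control and ±100 the full control effect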
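Luminescent ATP signal served as the viability read-out, measured 15-30 min after adding ATP detection reagent to trophozoites that had been incubated with compounds for 48 hrs at 37 deg C anaerobically at 100 cells/well.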
MCF10A rereplic – DNA re-replication induction in MCF 10a cells. hit rate 2.9% among 350,000. MCF 10A DNA re-replication, Hoechst nuclear intensity, 48 h. Potency, µM (top dose mostly 46.1 µM), without a hit: top-dose activity, positive = re-replication, usual class: activators. AID 624296; further: potency means the concentration at half of the fitted maximal effect; % of control where 0% means no effect; nearly all actives have a fitted effect of over 50% in size
SW480 rerep – inducers of DNA re-replication in SW480 colon cancer cells; SW480 DNA re-replication, Hoechst DNA content imaging, 48 h; Potency, µM (top dose mostly 46.1 µM), for the others: at the highest dose re-replication activation, usual class: activators; hit rate 1.8% among 340,000; further: potency means the concentration at half of the fitted maximal effect; % of control where 0% means no effect; nearly all actives have a fitted effect of over 55% in size
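Per well, 250 cells were exposed to pinned compound for 48 hr. Nuclear DNA was visualised with Hoechst (40 min, 37 C) and total object intensity recorded by fluorescence scanning.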
ASM inhibitor – blocks human secretory acid sphingomyelinase; P17405; placental ASM, HMU-PC fluorogenic substrate, 60 min; Potency, µM (highest dose often 57.5 µM), inactives show top-dose activity change, negative = inhibition, actives largely listed as inhibitors; hit rate 0.006% among 340,000; further: potency means the concentration at half of the fitted maximal effect
Target sequence (P17405 47-631 limits assumed): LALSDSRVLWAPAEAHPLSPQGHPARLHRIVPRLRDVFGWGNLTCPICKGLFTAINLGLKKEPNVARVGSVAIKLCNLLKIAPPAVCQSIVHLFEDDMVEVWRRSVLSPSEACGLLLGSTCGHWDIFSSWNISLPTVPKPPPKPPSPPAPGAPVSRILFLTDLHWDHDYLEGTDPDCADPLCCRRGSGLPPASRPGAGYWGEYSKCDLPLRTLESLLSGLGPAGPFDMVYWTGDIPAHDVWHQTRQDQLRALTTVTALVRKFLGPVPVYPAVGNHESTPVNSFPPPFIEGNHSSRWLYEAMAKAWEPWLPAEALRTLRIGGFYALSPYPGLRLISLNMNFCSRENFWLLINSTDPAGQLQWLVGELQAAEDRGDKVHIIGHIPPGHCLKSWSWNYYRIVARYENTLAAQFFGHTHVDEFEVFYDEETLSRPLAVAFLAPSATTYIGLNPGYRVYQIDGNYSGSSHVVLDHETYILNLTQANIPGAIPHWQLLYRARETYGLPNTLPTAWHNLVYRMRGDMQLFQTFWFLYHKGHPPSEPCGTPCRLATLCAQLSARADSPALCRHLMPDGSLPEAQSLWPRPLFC
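Human placenta-derived ASM enzyme was preincubated with compound for 10 minutes at room temperature, then given fluorogenic substrate HMU-PC0 (9 uM final) for 60 minutes at 37 °C; a pH 10 stop preceded fluorescence reading at Ex 386/Em 447 nm.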
KB-3-1 cytotox – KB-3-1 parental cell cytotoxicity; KB-3-1 viability, CellTiter-Glo ATP luminescence, 72 h; Potency, µM (titrated, usually from 46.1 µM), actives largely listed as cytotoxic; hit rate 1.4% among 400,000; AID 1347075; further: potency means the concentration at half of the fitted maximal effect; on the % scale 0 is the no-effect control and ±100 the full control effect; nearly all actives have a fitted effect of over 60% in size
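KB-3-1 cells, DMEM (no phenol red) + 10% FBS; compound by pin transfer, 72 h, 37 °C. Readout: CellTiter-Glo luminescence after 10 min. Data normalized, curve-fitted.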
* marks the source's active call; other numbers are inactive results; i = inactive; ? = inconclusive; . = not tested or not shown. Unless noted, the call rests on the fitted dose curve; in most records, active means well fitted curve in the direction sought with a large enough effect; inconclusive means small, poorly fitted or top-dose-only effect, or another doubt; inactive means no such curve, though single readings can be large; an effect the other way counts as inactive or inconclusive.

SMILES	KB-V1 MDR tox	Giardia kill	MCF10A rereplic	SW480 rerep	ASM inhibitor	KB-3-1 cytotox
CCCCC(=O)Nc1cccc(-c2csc(-c3ccccc3)n2)c1	i	3.0	25.9µM*	?	-11.6%	i
O=C(NC(=S)Nc1ccccc1N1CCCCC1)c1ccco1	?	11.9	?	-2.3%	-3.3%	?
Cc1nc(N)nc(Nc2ccc(Cl)cc2)c1Br	20.6µM*	-20.3	0.2%	-1.3%	0.1%	?
Cc1cccc(C(=O)OC(C)C(=O)Nc2ccc(S(=O)(=O)N3CCCC3)cc2)c1O (configuration not stated)	i	13.1	?	2.8%	-5.9%	i
COC(=O)c1cc(NC(=O)[C@H](CCS(C)(=O)=O)N2Cc3ccccc3C2=O)cc(C(=O)OC)c1	i	.	.	.	.	i
COc1ccccc1CNc1ncnc2sccc12	5.17µM*	-14.5	19.5%	-4.7%	4.4%	?
CCOC(=O)c1ccc(-n2c(CCC(=O)O)ccc2-c2ccccc2)cc1O	i	.	.	.	.	i
COc1cc(OC)c(NC(=O)CCn2cnc3onc(-c4ccc(F)cc4)c3c2=O)cc1Cl	i	.	.	.	.	i
O=C(NC(Cc1c[nH]c2ccccc12)C(=O)Nc1ccc(F)c([N+](=O)[O-])c1)c1cccs1 (configuration not stated)	6.51µM*	5.5	?	?	-14.6%	?
N#Cc1c(-c2ccc(F)cc2)c2c([nH]c1=O)-c1ccccc1OC2	i	-4.9	4.11µM*	6.51µM*	i	i
Cc1ccc(S(=O)(=O)N2CCN(C(=O)C3COc4ccccc4O3)CC2)cc1C (configuration not stated)	9.2µM*	13.2	11.8%	0.9%	-4.3%	i
Cc1cc(/C=C2\SC(=S)N(C)C2=O)c(C)n1-c1cccc(O)c1	?	-13.1	13µM*	17.1%	-12.2%	?
Cc1ccc(CNC(=O)COCc2cc(-c3ccc4c(c3)OCO4)on2)cc1	i	.	.	.	.	i
CCOC(=O)C1=C(CS(=O)(=O)c2ccc(Br)cc2)NC(=O)NC1c1ccccc1 (configuration not stated)	i	.	.	.	.	i
O=c1[nH]c(=S)ccn1C1OC(CO)C(O)C1O (configuration not stated)	?	16.1	?	-2.5%	-2.8%	9.2µM*
O=[N+]([O-])c1ccccc1Nc1c2ccccc2nc2ccccc12	i	-15.5	19.0%	20.9%	8.9%	?
CCCc1c(-c2cccc(F)c2)ncn1CCc1ccccc1OC	18.4µM*	.	.	.	.	?
CSc1ccc(-c2nc3cnccn3c2Nc2ccc3c(c2)OCO3)cc1	23.1µM*	8.3	5.8µM*	6.7%	-14.8%	?
Cc1cc(C(=O)N2CCN(c3ccccc3)CC2)c2c(C)nn(-c3cccc(F)c3)c2n1	?	.	.	.	.	i
Cc1ccnc(NC(=O)c2ccc3c(c2)OCO3)c1	18.4µM*	?	0.0%	-19.3%	4.8%	16.4µM*
Cc1noc(C)c1CSc1nc2ccccc2c(=O)n1-c1ccc(Cl)cc1	23.1µM*	-3.4	?	?	-5.4%	?
CCN(CC(=O)Nc1c(F)cccc1F)C(=O)c1cccc(S(=O)(=O)N2CCCc3ccccc32)c1	i	-9.9	7.9%	-13.6%	-4.9%	?
N#Cc1ccccc1OCCN1C(=O)c2ccccc2C1=O	i	-12.0	11.6µM*	-10.2%	-1.3%	i
CC(=O)c1c(C)oc2c1C(=O)c1ccccc1C2=O	6.51µM*	?	22.1%	7.31µM*	3.0%	?
CCN(CC)c1ccc(NC(=O)C2CCN(S(=O)(=O)c3cnc[nH]3)CC2)c(C)c1	?	.	.	.	.	i
SMILES	KB-V1 MDR tox	Giardia kill	MCF10A rereplic	SW480 rerep	ASM inhibitor	KB-3-1 cytotox
CC(C)c1ccc(N2C(=O)N(Cc3ccccc3Cl)c3ccccc3S2(=O)=O)cc1	i	.	.	.	.	i
COC(=O)c1sc(NC(=O)c2ccc([N+](=O)[O-])o2)c(C#N)c1C	i	-93.1*	2.91µM*	3.26µM*	-9.6%	?
CCOc1ccc(C(=O)Nc2nnc(C3=COCCO3)o2)cc1	?	-5.6	10.9%	1.1%	-3.1%	0.0012µM*
CCc1nnc(NC(=O)c2ccc(C)o2)s1	i	2.1	11.2%	3.6%	-2.3%	i
CCOCCCN(Cc1ccco1)S(=O)(=O)c1cc2c(cc1Cl)NC(=O)CO2	i	.	.	.	.	i
Cc1cc(C(=O)N2CCC(C(N)=O)CC2)c(C)o1	i	17.5	9.6%	16.4µM*	5.9%	i
COc1ccc(-c2cc3nc(C)c(CCC(=O)Nc4ccccc4C(C)=O)c(C)n3n2)c(OC)c1	i	.	.	.	.	i
COc1ccc(CCNC(=O)CCc2c(C)c3cc4c(C)coc4cc3oc2=O)cc1	?	.	.	.	.	i
O=C(CSc1ccc2c(c1)OCCO2)NCCc1ccc(Cl)cc1Cl	18.4µM*	-8.8	16.9%	-44.6%	5.5%	i
N=C1SCC(=O)N1c1ncc(Cc2ccccc2Cl)s1	i	3.0	18.4µM*	?	-3.0%	i
CCOc1ccc(NC(=O)CCc2c(C)nc3c(c(C)nn3-c3ccccc3)c2C)cc1	i	.	.	.	.	i
COc1ccc(CN([C@H](C)CO)S(=O)(=O)N(Cc2ccccc2)[C@H](CO)C(C)C)cc1	i	-13.5	-11.1%	-15.4%	-4.4%	i
Cc1cc(Br)ccc1OCCCCN1CCC(C)CC1	?	-7.9	7.31µM*	?	-1.3%	i
O=C(N/N=C\c1ccc(-c2ccc([N+](=O)[O-])cc2)o1)C1COc2ccccc2O1 (configuration not stated)	?	-9.6	20.6µM*	8.1%	-3.4%	i
O=C(Nc1nc2c(s1)CCCC2)c1cccnc1	?	31.4	-6.3%	-11.0%	5.4%	i
COc1cc(OC)c2c(-c3cccc(-c4ccc(C#N)cc4)c3)cc(=O)oc2c1	?	-24.7	?	?	-6.0%	i
CC(=NNc1nc2ccccc2s1)c1ccncn1	?	26.8	7.31µM*	?	-1.1%	7.31µM*
Oc1ccc(Nc2nc(N3CCCC3)c3ccccc3n2)cc1	i	52.0	?	?	-0.1%	9.2µM*

Screens from PubChem.
